Assay results reported in PubChem BioAssay AID1159580 (chemical genetic matrix, 2015).
Out of some 5,500 compounds screened, about 2,000 (36%) were called active. Not shown: some 18% with an inconclusive outcome. No stated cut-off is given here; in the data, active means normalized growth mostly below about 0.91 (no sharp cut-off); inconclusive means no clear call, values can overlap the other calls; inactive means mostly above about 0.92. This is one part of the list.

Assay: chemical genetic growth profiling, strain panel (AID 1159580);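 further: tested at 20 µM; growth read once vehicle control cultures reached saturation at 30 °C; 1 = growth at the plate median or of vehicle wells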
Settings: S. cerevisiae deletion strains, growth OD
[1] = locus YAR019C, strain CDC15, stronger effect = lower value
[2] = locus YBL105C, strain PKC1, stronger effect = lower value
[3] = locus YBR135W, strain CKS1, stronger effect = lower value
[4] = locus YBR136W, strain MEC1, stronger effect = lower value
[5] = locus YBR160W, strain CDC28, stronger effect = lower value
[6] = locus YDL017W, strain CDC7, stronger effect = lower value
[7] = locus YDL028C, strain MPS1, stronger effect = lower value
[8] = locus YDL101C, strain DUN1, stronger effect = lower value
[9] = locus YDL108W, strain KIN28, stronger effect = lower value
[10] = locus YDL132W, strain cdc53, stronger effect = lower value
[11] = locus YDL214C, strain PRR2, stronger effect = lower value
[12] = locus YDR052C, strain DBF4, stronger effect = lower value
[13] = locus YDR054C, strain cdc34, stronger effect = lower value
[14] = locus YDR226W, strain ADK1, stronger effect = lower value
[15] = locus YDR477W, strain SNF1, stronger effect = lower value
[16] = locus YER123W, strain YCK3, stronger effect = lower value
[17] = locus YER133W, strain GLC7, stronger effect = lower value
[18] = locus YFL009W, strain cdc4, stronger effect = lower value
[19] = locus YFL029C, strain CAK1, stronger effect = lower value
[20] = locus YFR003C, strain YPI1, stronger effect = lower value
[21] = locus YFR019W, strain FAB1, stronger effect = lower value
[22] = locus YFR028C, strain CDC14, stronger effect = lower value
[23] = locus YGR040W, strain KSS1, stronger effect = lower value
[24] = locus YGR052W, strain FMP48, stronger effect = lower value
[25] = locus YGR092W, strain DBF2, stronger effect = lower value
[26] = locus YHR030C, strain SLT2, stronger effect = lower value
[27] = locus YHR079C, strain IRE1, stronger effect = lower value
[28] = locus YHR082C, strain KSP1, stronger effect = lower value
[29] = locus YHR205W, strain SCH9, stronger effect = lower value
[30] = locus YIL147C, strain SLN1, stronger effect = lower value
[31] = locus YJL095W, strain BCK1, stronger effect = lower value
[32] = locus YJL128C, strain PBS2, stronger effect = lower value
[33] = locus YJL157C, strain FAR1, stronger effect = lower value
[34] = locus YJR016C, strain ILV3, stronger effect = lower value
[35] = locus YJR066W, strain TOR1 (second series), stronger effect = lower value
[36] = locus YJR066W, strain TOR1, stronger effect = lower value
[37] = locus YKL048C, strain ELM1, stronger effect = lower value
[38] = locus YKL067W, strain YNK1, stronger effect = lower value
[39] = locus YKL101W, strain HSL1, stronger effect = lower value
[40] = locus YKL193C, strain SDS22, stronger effect = lower value
[41] = locus YKL203C, strain TOR2, stronger effect = lower value
[42] = locus YLR113W, strain HOG1, stronger effect = lower value
[43] = locus YLR133W, strain CKI1, stronger effect = lower value
[44] = locus YLR403W, strain SFP1, stronger effect = lower value
[45] = locus YML070W, strain DAK1, stronger effect = lower value
[46] = locus YMR001C, strain CDC5, stronger effect = lower value
[47] = locus YMR205C, strain PFK2 (second series), stronger effect = lower value
[48] = locus YMR277W, strain FCP1, stronger effect = lower value
[49] = locus YNL006W, strain LST8, stronger effect = lower value
[50] = locus YNL020C, strain ARK1, stronger effect = lower value
[51] = locus YNL161W, strain CBK1, stronger effect = lower value
[52] = locus YNL183C, strain NPR1, stronger effect = lower value
[53] = locus YNL207W, strain RIO2, stronger effect = lower value
[54] = locus YNL222W, strain SSU72, stronger effect = lower value
[55] = locus YNL307C, strain MCK1 (second series), stronger effect = lower value
[56] = locus YOL078W, strain AVO1, stronger effect = lower value
[57] = locus YOL136C, strain PFK27, stronger effect = lower value
[58] = locus YOR061W, strain CKA2, stronger effect = lower value
[59] = locus YOR119C, strain RIO1, stronger effect = lower value
[60] = locus YOR231W, strain MKK1, stronger effect = lower value
[61] = locus YOR329C, strain SCD5, stronger effect = lower value
[62] = locus YPL031C, strain PHO85, stronger effect = lower value
[63] = locus YPL153C, strain RAD53, stronger effect = lower value
[64] = locus YPL204W, strain HRR25, stronger effect = lower value
[65] = locus YPL209C, strain IPL1, stronger effect = lower value
[66] = locus YPL256C, strain CLN2, stronger effect = lower value
[67] = locus YPR025C, strain CCL1, stronger effect = lower value
[68] = locus YPR106W, strain ISR1, stronger effect = lower value
[69] = locus YPR111W, strain DBF20, stronger effect = lower value
[70] = strain NNK1, stronger effect = lower value
[71] = strain TSCII, stronger effect = lower value

Measured: normalized growth

CCOC(=O)C(O)(c1ccc(NC(=O)Nc2ccc(Cl)cc2)cc1)C(F)(F)F (configuration not stated)
inactive: [1] 0.993 | [2] 0.985 | [3] 0.997 | [4] 0.985 | [5] 0.99 | [6] 0.989 | [7] 0.987 | [8] 0.982 | [9] 0.986 | [10] 0.993 | [11] 1.03 | [12] 0.984 | [13] 0.986 | [14] 0.993 | [15] 1.01 | [16] 1.01 | [17] 1 | [18] 0.997 | [19] 0.99 | [20] 0.988 | [21] 0.988 | [22] 0.992 | [23] 0.999 | [24] 0.991 | [25] 0.924 | [26] 1.06 | [27] 1.04 | [28] 1.05 | [29] 0.935 | [30] 0.981 | [31] 0.915 | [32] 0.956 | [33] 1 | [34] 0.994 | [35] 0.977 | [36] 1.03 | [37] 1.01 | [38] 0.994 | [39] 0.975 | [40] 0.987 | [41] 1.04 | [42] 0.963 | [43] 1.01 | [44] 0.973 | [45] 0.992 | [46] 0.983 | [47] 0.991 | [48] 0.999 | [49] 1.01 | [50] 1 | [51] 0.998 | [52] 1.01 | [53] 0.983 | [54] 0.979 | [55] 0.924 | [56] 0.982 | [57] 0.992 | [58] 1 | [59] 1.08 | [60] 0.986 | [61] 0.992 | [62] 0.987 | [63] 1.03 | [64] 1 | [65] 0.996 | [66] 1.11 | [67] 0.99 | [68] 0.992 | [69] 0.986 | [70] 0.998 | [71] 0.993

COc1cccc(C(=O)C(C#N)=C(SC)SC)c1
active: [1] 0.875 | [2] 0.88 | [3] 0.87 | [4] 0.879 | [5] 0.878 | [6] 0.881 | [7] 0.884 | [8] 0.901 | [9] 0.894 | [10] 0.874 | [11] 0.429 | [12] 0.879 | [13] 0.855 | [14] 0.87 | [15] 0.393 | [16] 0.256 | [17] 0.295 | [18] 0.869 | [19] 0.872 | [20] 0.88 | [21] 0.287 | [22] 0.868 | [23] 0.331 | [24] 0.294 | [25] 0.206 | [26] 0.192 | [27] 0.307 | [28] 0.298 | [29] 0.321 | [30] 0.885 | [31] 0.264 | [33] 0.37 | [34] 0.874 | [35] 0.275 | [36] 0.268 | [37] 0.45 | [38] 0.508 | [39] 0.434 | [40] 0.886 | [41] 0.291 | [42] 0.324 | [43] 0.44 | [44] 0.265 | [45] 0.346 | [46] 0.876 | [47] 0.526 | [48] 0.881 | [49] 0.887 | [50] 0.432 | [51] 0.871 | [52] 0.298 | [53] 0.88 | [54] 0.891 | [55] 0.293 | [56] 0.868 | [57] 0.301 | [58] 0.423 | [59] 0.317 | [60] 0.366 | [61] 0.872 | [62] 0.309 | [63] 0.387 | [64] 0.294 | [65] 0.877 | [66] 0.292 | [67] 0.875 | [71] 0.867
inactive: [32] 0.89 | [68] 0.893 | [69] 0.902 | [70] 0.89
